# Inconclusive results are not listed. A call without a number means that no potency is given here. A number with no mark means an inactive call. Active and inactive are the calls of the source. Calls follow the shape of the dose curve; as a rule, active = well fitted curve in the direction sought with a large enough effect; inconclusive = small, poorly fitted or top-dose-only effect, or another doubt; inactive = no such curve, though single readings can be large; an effect the other way counts as inactive or inconclusive.
# Key:
# [1] = target: Aldehyde dehydrogenase, mitochondrial (Homo sapiens) (UniProt P05091); assay: qHTS for Inhibitors of the Aldehyde Dehydrogenase Family (ALDH2) Primary screen (AID 2061308); also: nearly all actives have a fitted effect of over 55% in size
# [2] = target: Retinaldehyde dehydrogenase 3 (Homo sapiens) (UniProt P47895); assay: qHTS for Inhibitors of the Aldehyde Dehydrogenase Family (ALDH1A3) Validation screen (AID 2061312); also: nearly all actives have a fitted effect of over 45% in size
# [3] = target: Retinaldehyde dehydrogenase 3 (Homo sapiens) (UniProt P47895); assay: qHTS for Inhibitors of the Aldehyde Dehydrogenase Family (ALDH1A3) Primary screen (AID 2061315)
# [4] = BET inhibitor-based combinations targeting novel dependencies in MECOM-rearranged (r) AML: SET-2 cell line (AID 2202231); settings: SET-2 AML cells viability, CellTiter-Glo luminescence, 48 h; viability: active compounds read low, concentration not given here; also: nearly all actives have a fitted effect of over 35% in size; also: potency is read from the fitted curve at half-maximal effect
# Summary of the method: (§1)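 AML cell lines seeded at 500 cells/well, treated with 11-point dose curves for 48 h. Viability by CellTiter-Glo luminescence, normalised to DMSO and empty wells; activity expressed as AUC and per-cell-line Z-transformed AUC.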
# [5] = BET inhibitor-based combinations targeting novel dependencies in MECOM-rearranged (r) AML: MV-4-11 cell line (AID 2202233); also: potency is read from the fitted curve at half-maximal effect; nearly all actives have a fitted effect of over 45% in size
# Summary of the method: (§2)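 Cells at 500/well were exposed for 48 hr to MIPE v5.0 drugs as 11-point dose curves. Viability was read by CellTiter-Glo luminescence and normalized to DMSO and empty-well controls. Activity was expressed as AUC and per-cell-line Z-AUC.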
# [6] = BET inhibitor-based combinations targeting novel dependencies in MECOM-rearranged (r) AML: HNT-34 cell line (AID 2202234); also: potency is read from the fitted curve at half-maximal effect; nearly all actives have a fitted effect of over 35% in size
# Summary of the method: as §2
# [7] = BET inhibitor-based combinations targeting novel dependencies in MECOM-rearranged (r) AML: UCSD-AML1 cell line (AID 2202235); also: nearly all actives have a fitted effect of over 40% in size; also: potency is read from the fitted curve at half-maximal effect
# Summary of the method: as §2
# [8] = BET inhibitor-based combinations targeting novel dependencies in MECOM-rearranged (r) AML: AML-191 cell line (AID 2202236; also: potency is read from the fitted curve at half-maximal effect; nearly all actives have a fitted effect of over 35% in size)
# Summary of the method: as §1
# [9] = BET inhibitor-based combinations targeting novel dependencies in MECOM-rearranged (r) AML: AML-194 cell line (AID 2202237; also: potency is read from the fitted curve at half-maximal effect; nearly all actives have a fitted effect of over 40% in size)
# Summary of the method: as §1
# [10] = BET inhibitor-based combinations targeting novel dependencies in MECOM-rearranged (r) AML: OCI-AML3 cell line (AID 2202232); settings: Potency: OCI-AML3 viability; also: nearly all actives have a fitted effect of over 35% in size; also: potency is read from the fitted curve at half-maximal effect
# Summary of the method: as §1
compound,measurement,setting,value
O=C(O)c1cc(N(Cc2ccc(C3CCCCC3)cc2)C(=O)c2ccc(Oc3ccccc3)cc2)ccc1O,Potency,[1],inactive
same,Potency,[2],inactive
same,Potency,[3],inactive
CCCc1ccc(OCC(=O)N(Cc2nc(-c3cccnc3)no2)C(C)C)cc1,Potency,[1],inactive
same,Potency,[2],inactive
same,Potency,[3],inactive
C=C(C(=O)OC)C1C(O)CC2(C)C(O)CCC(=O)C2C1O (centres undefined),Potency,[1],inactive
same,Potency,[3],inactive
C=C1CCC2C(C)(C)CCC[C@]2(C)[C@H]1C/C=C(\CO)C(=O)C(=O)O (some centres undefined),Potency,[1],inactive
same,Potency,[3],inactive
CC[C@@H](C)Nc1cc(C(=O)NC2CC3CC[C@@H](C2)N3c2ccc(C(=O)C3CC3)cn2)c(C)cc1C(N)=O (some centres undefined),Potency,[1],inactive
same,Potency,[2],inactive
same,Potency,[3],inactive
same,Potency,[4],132 nM (active)
same,Potency,[5],41.7 nM (active)
same,Potency,[6],105 nM (active)
same,Potency,[7],132 nM (active)
same,Potency,[8],118 nM (active)
same,Potency,[9],105 nM (active)
CCCC(N[C@@H](C)C(=O)N1[C@H](C(=O)O)C[C@@H]2CCCC[C@@H]21)C(=O)OCC (some centres undefined),Potency,[1],inactive
same,Potency,[2],inactive
same,Potency,[3],inactive
NC(=O)c1cccc2[nH]c(-c3ccc(C4CCCN4)cc3F)nc12 (centres undefined),Potency,[1],inactive
same,Potency,[2],inactive
same,Potency,[3],inactive
CN1CCC(c2c[nH]c3ccc(NC(=O)c4ccc(F)cc4)cc23)CC1,Potency,[1],inactive
same,Potency,[2],inactive
same,Potency,[3],inactive
CCNC1(C(N)=O)CCN(c2ncnc3c2nc(-c2ccccc2Cl)n3-c2ccc(Cl)cc2)CC1,Potency,[1],inactive
same,Potency,[2],inactive
same,Potency,[3],inactive
same,Potency,[10],inactive
same,Potency,[7],inactive
NS(=O)(=O)c1ccc(N2CCN(CC[C@@H]3OCCc4ccccc43)CC2)cc1,Potency,[1],inactive
same,Potency,[2],inactive
same,Potency,[3],inactive
CN(C)CCOc1cc(NS(=O)(=O)c2c(Cl)cc(C(F)(F)F)cc2Cl)ccc1Cl,Potency,[1],inactive
same,Potency,[2],inactive
same,Potency,[3],inactive
C[C@@H]1O[C@@H](O[C@H]2[C@H](O[C@H]3[C@H](O[C@H]4CC[C@@]5(C)C(CC[C@]6(C)C5CC=C5[C@@H]7CC(C)(C)C[C@@H](O)[C@]7(C)CC[C@]56C)[C@@]4(C)CO)O[C@H](C(=O)O)[C@@H](O)[C@@H]3O)O[C@H](CO)[C@H](O)[C@@H]2O)[C@H](O)[C@H](O)[C@H]1O (some centres undefined),Potency,[1],inactive
same,Potency,[3],inactive
C/C(=C\C(=O)OCCCCCCCCC(=O)O)C[C@@H]1OC[C@H](C[C@@H]2O[C@H]2[C@@H](C)[C@H](C)O)[C@@H](O)[C@H]1O,Potency,[1],inactive
same,Potency,[2],inactive
same,Potency,[3],inactive
CC(C)c1cc(C(=O)N2Cc3ccc(CN4CCN(C)CC4)cc3C2)c(O)cc1O,Potency,[1],inactive
same,Potency,[2],inactive
same,Potency,[3],inactive
same,Potency,[4],263 nM (active)
same,Potency,[10],296 nM (active)
same,Potency,[5],74.2 nM (active)
same,Potency,[6],209 nM (active)
same,Potency,[7],263 nM (active)
Clc1ccccc1CNCC1CCC(CNCc2ccccc2Cl)CC1 (centres undefined),Potency,[1],inactive
same,Potency,[2],inactive
same,Potency,[3],inactive
O=C(OC(C(F)(F)F)C(F)(F)F)N1CCN(Cc2cccc(Oc3ccccc3)c2)CC1,Potency,[1],inactive
same,Potency,[2],inactive
same,Potency,[3],inactive
CC(C)(N)C(=O)N[C@H](COCc1ccccc1)C(=O)N1CCC2(CC1)CN(S(C)(=O)=O)c1ccccc12,Potency,[1],inactive
same,Potency,[2],inactive
same,Potency,[3],inactive
same,viability,[4],104%
same,Potency,[10],11800 nM (active)
same,Potency,[5],10500 nM (active)
same,Potency,[8],20900 nM (active)
CC(C)C(CO)Nc1nc(Nc2cc(N)cc(Cl)c2)c2ncn(C(C)C)c2n1 (centres undefined),Potency,[1],inactive
same,Potency,[2],inactive
same,Potency,[3],inactive
COc1ccc(N2CCN(C(=O)c3cc4c(s3)-c3ccccc3S(=O)(=O)C4)CC2)cc1,Potency,[1],inactive
same,Potency,[2],inactive
same,Potency,[3],inactive
COc1ccc(CNCc2cccc3ccccc23)cc1,Potency,[1],inactive
same,Potency,[3],inactive
CCOC(=O)CCNc1cc(N2CCc3ccccc3CC2)nc(-c2cccnc2)n1,Potency,[1],inactive
same,Potency,[3],inactive
CC[N+]1(C/C2=C/CCCCCC2)CCC(NC(=O)C2c3cc(Cl)ccc3Oc3ccc(Cl)cc32)CC1 (centres undefined),Potency,[1],inactive
same,Potency,[2],inactive
same,Potency,[3],inactive
CC(=O)NC[C@H]1CN(c2ccc(N3CCSCC3)c(F)c2)C(=O)O1,Potency,[1],inactive
same,Potency,[2],inactive
same,Potency,[3],inactive
CN(C)CCCOc1nn(Cc2ccccc2)c2ccccc12,Potency,[1],inactive
same,Potency,[2],inactive
same,Potency,[3],inactive

# — PubChem BioAssay (NCATS)
